# Measured values taken from the supplement of paper PMC9446081.
# The whole screen tested about 39,000 compounds, of which about 220 (0.56%) showed activity. Only a selection was taken, and actives are over-represented in it overall. Unmarked numbers belong to inactive results.
# System: Escherichia coli K-12 BW25113
# Experiment: relative growth (OD600 normalised to plate interquartile mean) (fraction); higher = less growth inhibition, active = 0.2 or less
# Settings: 50 µM; LB; incubation time: overnight (16-24 h)
# 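Further: Wild-type cells incubated without shaking, value is the mean of two biological replicates.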
row,SMILES,relative growth
1,C[C@@H]1CN([C@H](C)CO)S(=O)(=O)c2ccc(-c3cccc(C#N)c3)cc2O[C@@H]1CN(C)C(=O)c1cccnc1,1.01
2,Oc1c(I)cc(Cl)c2cccnc12,0.463
3,C[C@@H]1CCCCO[C@H](CN(C)C(=O)Nc2ccccc2)[C@H](C)CN([C@@H](C)CO)C(=O)c2cc(NC(=O)c3ccccc3)ccc2O1,0.982
4,COc1ccc(S(=O)(=O)Nc2cccc3c2O[C@@H](CN(C)C(=O)NC(C)C)[C@H](C)CN([C@H](C)CO)C3=O)cc1,0.978
5,CO[C@H]1C[C@H](O[C@H]2[C@H](C)[C@@H](O[C@H]3O[C@H](C)C[C@H](N(C)C)[C@H]3O)[C@@H](C)C[C@]3(CO3)C(=O)[C@H](C)[C@@H](O)[C@@H](C)[C@@H](C)OC(=O)[C@@H]2C)O[C@@H](C)[C@@H]1O,0.954
6,CO/N=C(\C(=O)N[C@@H]1C(=O)N2C(C(=O)O)=C(C[N+]3(C)CCCC3)CS[C@H]12)c1csc(N)n1,0.0339 (active)
7,Cn1c(=O)[nH]c(=O)c2c1nc(N1CCN(CC(N)=O)CC1)n2C/C=C/c1ccccc1,0.988
8,C[C@@H]1CCCCO[C@@H](CN(C)C(=O)Nc2ccc3c(c2)OCO3)[C@H](C)CN([C@H](C)CO)C(=O)c2cc(NS(=O)(=O)c3ccc(F)cc3)ccc2O1,1.01
9,CON=C(C(=O)NC1C(=O)N2C(C(=O)[O-])=C(COC(N)=O)CSC12)c1ccco1.[Na+] (stereo not drawn),0.0464 (active)
10,Cc1cn(C2CC(N=[N+]=[N-])C(CO)O2)c(=O)[nH]c1=O (stereo not drawn),0.0449 (active)
11,CCC1OC(=O)C(C)C(=O)C(C)C(OC2OC(C)CC(N(C)C)C2O)C(C)(OC)CC(C)C(=O)C(C)C2N(CCCCn3cnc(-c4cccnc4)c3)C(=O)OC12C (stereo not drawn),0.0499 (active)
12,COCC#Cc1ccc2c(c1)O[C@@H](CN(C)S(=O)(=O)c1ccc(C)cc1)[C@@H](C)CN([C@H](C)CO)S2(=O)=O,1.02
13,[N-]=[N+]=Nc1ccccc1C[C@@]1(C(=O)NC[C@@H](O)CO)N=C(c2ccc(OCCCO)cc2)O[C@@H]1c1ccccc1,1
14,COc1ccc(S(=O)(=O)N(C)C[C@H]2OCCCC[C@H](C)Oc3ccc(NS(=O)(=O)c4cn(C)cn4)cc3C(=O)N([C@@H](C)CO)C[C@@H]2C)cc1,1
15,C[C@H]1CN([C@@H](C)CO)C(=O)Cc2cc(NC(=O)CCN3CCOCC3)ccc2O[C@@H]1CN(C)Cc1ccccc1,1.01
16,C[C@@H]1CN([C@H](C)CO)C(=O)c2cc(NC(=O)Nc3ccc(F)cc3)ccc2O[C@@H](C)CCCCO[C@H]1CN(C)C(=O)C1CCCCC1,1.01
17,COC(=O)c1cn(CC(=O)N2CCN(C)CC2)nn1,0.978
18,COc1ccc(S(=O)(=O)Nc2ccc3c(c2)C(=O)N([C@@H](C)CO)C[C@H](C)[C@H](CN(C)S(=O)(=O)c2ccc(C)cc2)O3)cc1,1.01
19,C[C@H](CO)N1C[C@H](C)[C@@H](CN(C)Cc2ccc(Oc3ccccc3)cc2)Oc2ccc(NC(=O)C3CC3)cc2C1=O,0.915
20,C[C@@H]1CCCCO[C@H](CN(C)S(=O)(=O)c2cn(C)cn2)[C@H](C)CN([C@H](C)CO)C(=O)c2cc(NS(C)(=O)=O)ccc2O1,1.02
21,COc1cc(O)cc(OC)c1OC,1.1

row,SMILES,relative growth
1,NCC1OC(OC2C(N)CC(N)C(OC3OC(CO)C(O)C(N)C3O)C2O)C(O)C(O)C1O.O=S(=O)(O)O (stereo not drawn),0.982
2,COc1ccc(NC(=O)N(C)C[C@H]2Oc3c(NS(=O)(=O)c4c(C)noc4C)cccc3C(=O)N([C@H](C)CO)C[C@H]2C)cc1,0.994
3,CC(NCCCc1cccc(C(F)(F)F)c1)c1cccc2ccccc12.Cl (stereo not drawn),0.0467 (active)
4,C=CC1=C(C(=O)O)N2C(=O)[C@@H](NC(=O)/C(=N/O)c3csc(N)n3)[C@H]2SC1,0.0336 (active)
5,COc1ccc(-c2c(C)oc3ccc(Cl)cc23)cc1,0.992
6,CCn1cc(C(=O)O)c(=O)c2cnc(N3CCCC3)nc21,1.09
7,O=C1C[C@]2(c3ccc([N+](=O)[O-])cc3)C(=O)N(C3CC3)c3cc(CO)ccc3[C@H]2N1CC12CC3CC(CC(C3)C1)C2,1.01
8,C[C@@H]1CN([C@@H](C)CO)C(=O)c2cc(NS(=O)(=O)c3ccc(Cl)cc3)ccc2O[C@@H](C)CCCCO[C@H]1CN(C)Cc1ccncc1,1.01
9,CC(C)NC(=O)Nc1ccc2c(c1)C(=O)N([C@H](C)CO)C[C@H](C)[C@H](CN(C)CC1CCCCC1)OCCCC[C@@H](C)O2,0.955
10,C[C@@H]1CN([C@H](C)CO)C(=O)CCCn2nncc2CO[C@H]1CN(C)S(=O)(=O)c1ccc(-c2ccccc2)cc1,0.979
11,O=C(CN1CCOCC1)N/N=C/c1ccc([N+](=O)[O-])o1,0.801
12,COc1ccc(NC(=O)N(C)C[C@H]2OCCCC[C@@H](C)Oc3ccc(NC(=O)c4ccccc4)cc3C(=O)N([C@@H](C)CO)C[C@H]2C)cc1,0.994
13,C[C@H]1CN([C@@H](C)CO)C(=O)c2cccc(NC(=O)Nc3ccccc3)c2O[C@@H]1CN(C)S(C)(=O)=O,0.991
14,O=C(OC(C(F)(F)F)C(F)(F)F)N1CCN(Cc2ccc(C(F)(F)F)cc2N2CCCC2)CC1,0.994
15,CO[C@@]1(NC(=O)[C@@H](C(=O)O)c2ccc(O)cc2)C(=O)N2C(C(=O)O)=C(CSc3nnnn3C)CO[C@@H]21,0.983
16,Cc1noc(C)c1NC(=O)Nc1ccc2c(c1)C(=O)N([C@@H](C)CO)C[C@@H](C)[C@H](CN(C)C(=O)Nc1ccc(C(F)(F)F)cc1)OCCCC[C@H](C)O2,1.02
17,C[C@H]1CN([C@@H](C)CO)C(=O)Cc2cc(NC(=O)Nc3ccccc3)ccc2O[C@H]1CN(C)Cc1ccc(Oc2ccccc2)cc1,1.01
18,CC1(C)SC2C(NC(=O)C(NC(=O)N3CCNC3=O)c3ccccc3)C(=O)N2C1C(=O)[O-].[Na+] (stereo not drawn),0.263
19,C[C@H](CO)N1C[C@H](C)[C@@H](CN(C)C)Oc2ccc(NS(C)(=O)=O)cc2CC1=O,0.983
20,CCCNC(=O)N1CC[C@]2(CC1)CN([C@@H](CO)c1[nH]c3cc(ccc3c12)OC)C(=O)CN1CCOCC1,0.998
21,O=C1OC(CN2CCOCC2)CN1N=Cc1ccc([N+](=O)[O-])o1 (stereo not drawn),0.575

row,SMILES,relative growth
1,N[C@@H]1[C@H]2CN(c3nc4c(cc3F)c(=O)c(C(=O)O)cn4-c3ccc(F)cc3F)C[C@@H]12,0.0389 (active)
2,Cl.Cl.N=C(NCCCCCCNC(=N)NC(=N)Nc1ccc(Cl)cc1)NC(=N)Nc1ccc(Cl)cc1,0.0423 (active)
3,COCCNC(=O)C[C@@H]1C[C@@H]2c3cc(NS(C)(=O)=O)ccc3O[C@@H]2[C@H](CO)O1,1
4,CC1(C)SC2C(N3C(=O)C(c4ccccc4)NC3(C)C)C(=O)N2C1C(=O)[O-].[K+] (stereo not drawn),0.0443 (active)
5,Cc1noc(C)c1NC(=O)Nc1ccc2c(c1)C(=O)N([C@H](C)CO)C[C@@H](C)[C@@H](CN(C)C(=O)NC1CCCCC1)OCCCC[C@H](C)O2,1.02
6,CC(C)(C)[S@](=O)N1Cc2cc(C(=O)N3CCCCC3)nc(-c3cccc(-c4ccc(C#N)cc4)c3)c2[C@@H]1CCO,1
7,C[C@@H]1CN([C@H](C)CO)C(=O)c2cc(NS(=O)(=O)c3cccs3)ccc2O[C@H]1CN(C)Cc1ccc(Cl)c(Cl)c1,0.994
8,COc1cc(Cc2cnc(N)nc2N)cc(OC)c1OC,0.044 (active)
9,COc1ccc(S(=O)(=O)Nc2ccc3c(c2)C(=O)N([C@@H](C)CO)C[C@H](C)[C@H](CN(C)S(=O)(=O)c2ccc(F)cc2)O3)cc1,1
10,CCCCCCCCCCCCC[N+](C)(C)Cc1ccccc1.O.[Cl-],0.0544 (active)
11,C[C@H]1CCCCO[C@H](CN(C)S(C)(=O)=O)[C@@H](C)CN([C@@H](C)CO)C(=O)c2cc(NC(=O)c3ccncc3)ccc2O1,1.01
12,CCCC[C@@H](O)c1ccccc1,0.992
13,CNC1C(OC2OC(CO)C(N)C(O)C2O)OC2CC(N)C(OC3C(N)CC(N)C(O)C3O)OC2C1O.O=S(=O)(O)O (stereo not drawn),1.2
14,C[C@H]1CN([C@@H](C)CO)C(=O)c2cccc(NS(C)(=O)=O)c2O[C@@H]1CN(C)Cc1ccc(C(F)(F)F)cc1,1.01
15,COCC1=C(C(=O)OC(C)OC(=O)OC(C)C)N2C(=O)C(NC(=O)C(=NOC)c3csc(N)n3)C2SC1 (stereo not drawn),0.551
16,CCN1CCN(c2cc3c(cc2F)c(=O)c(C(=O)O)cn3C2CC2)CC1,0.0449 (active)
17,COC(=O)C[C@@H]1CC[C@@H]2[C@@H](COc3ccc(NS(=O)(=O)c4ccccc4Cl)cc3C(=O)N2C)O1,1.03
18,C[C@H](CO)N1C[C@H](C)[C@H](CN(C)C(=O)Nc2ccc3c(c2)OCO3)OCCCC[C@H](C)Oc2ccc(NC(=O)Cc3ccccc3)cc2C1=O,0.991
19,C[C@@H]1CN([C@H](C)CO)C(=O)c2cc(NC(=O)NC3CCCCC3)ccc2O[C@@H](C)CCCCO[C@@H]1CN(C)Cc1ccncc1,0.996
20,COc1ccc(NC(=O)Nc2ccc3c(c2)C(=O)N([C@H](C)CO)C[C@@H](C)[C@@H](CN(C)S(=O)(=O)c2cccs2)OCCCC[C@@H](C)O3)cc1,1.02
21,C=CCC[C@@H](Cc1ccc(F)cc1)C(=O)OC[C@@H](Cc1c[nH]c2ccccc12)NC(=O)[C@@H](CC=C)CC(=O)N(CCO)Cc1ccccc1,1.1
